Assay results published in PubChem BioAssay AID2098 (Broad Institute, 2009).
Screen size: about 300,000 compounds; about 2,300 (0.77%) were called active. The full list was thinned out, with actives kept by preference. A number with no mark means an inactive call.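 How the source made its calls: active means more than half of replicate wells show activity change below -50%, luminescence cut by over half; inconclusive means some wells, but at most half, below -50%; inactive means no replicate well below -50%.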

Assay: blocking HSF1-driven luciferase expression – cell-based, NIH3T3, luminescence, primary screen (AID 2098);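 further: luciferase reports HSF-1 transcriptional activity via heat shock element; 0% = median of DMSO wells and -100% = zero luminescence signal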
Conditions: NIH3T3-HGL HSE-luciferase, MG132-induced, luminescence 8 h; hits give low values; screened at 7.5 µM (by protocol)

Compound | activity change, negative = inhibition
COc1ccc2[nH]c(=O)c(CN(Cc3cccnc3)S(=O)(=O)c3ccccc3F)cc2c1 | -52.3% (active)
O=C(CCN1C(=O)C2CCCCC2C1=O)Nc1ccc(OC(F)F)cc1 (centres undefined) | 5.73%
COc1cc(OC)c(C(=O)OCC(=O)N2CC(=O)Nc3ccccc32)cc1OC | 11.6%
CC(C)C(=O)N1c2ccccc2NC2=C(C(=O)CCC2)C1c1ccc(N(C)C)cc1 (centres undefined) | -60.9% (active)
Cc1ccc(C)c(OCCC(=O)OCC(=O)c2ccc3c(c2)NC(=O)CO3)c1 | 1.77%
CCc1c(C)nc(N2CCN(Cc3ccccc3)CC2)[nH]c1=O | -0.365%
O=C(c1ccccc1)c1ccc(OCC(O)CN2CCCC2)cc1 (centres undefined) | -61.3% (active)
Cc1cc(C)c(-c2csc(NC(=O)CCCc3nc4ccccc4c(=O)[nH]3)n2)c(C)c1 | -1.35%
COc1ccc(Br)cc1/C=N/NC(=O)c1cccc(S(=O)(=O)N2CCOCC2)c1 | -2.38%
O=C(COC(=O)c1cnccn1)Nc1ccc(Cl)cc1C(F)(F)F | -5.67%
COc1ccc(C2=NOC(Cn3nc(C(=O)NCc4ccc5c(c4)OCO5)cc3-c3ccccc3)C2)cc1 (centres undefined) | 2.18%
CCc1ccc(NC(=O)CC2C(=O)NCCN2C(=S)Nc2ccccc2)cc1 (centres undefined) | -1.21%
C=C(C)C(=O)O[C@H]1C/C(C)=C\C(=O)/C=C(\C)[C@H](O)[C@@H]2OC(=O)C(=C)[C@@H]21 | -73.5% (active)
C/C(=N\Nc1nncc2ccccc12)c1ccc(Cl)c([N+](=O)[O-])c1 | -54.9% (active)
C=CCNC(=O)C1CC2c3ccccc3C1c1ccccc12 (centres undefined) | -1.08%
CC(C)(C)C(=O)COC(=O)c1cc(S(=O)(=O)N2CCCCC2)ccc1N1CCOCC1 | 0.13%
Cc1ccc(CNS(=O)(=O)CCNC(=O)c2ccccc2)cc1 | -2.85%
C=CCOc1ccc(/C=C2\SC(=S)N(CCC(=O)O)C2=O)cc1 | -55% (active)
CCc1cccc(NC(=O)COC(=O)C2CCN(c3ccc(C(F)(F)F)cn3)CC2)c1 | -4.52%
Cc1cccc(N2CCN(C(c3ccc(N(C)C)cc3)c3nnnn3C(C)(C)C)CC2)c1C (centres undefined) | -2.19%
O=C(O)CCn1c(O)c(C=C2N=c3ccccc3=N2)sc1=S | -52.2% (active)
Cc1cc(/C=N/n2cnnc2)c(C)n1-c1ccc2ncccc2c1 | -11.6%
CN(/N=C/c1ccccc1)C(=S)c1ccccc1 | -0.878%

Compound | activity change, negative = inhibition
CN(C)S(=O)(=O)c1cccc(NC(=O)Cc2ccsc2)c1 | 5.64%
c1c2c(cc3sc(N4CCCCC4)nc13)OCCO2 | -55.1% (active)
Cc1ccc(S(=O)(=O)N(C)c2ccc(OCC(=O)OCc3ccc(C#N)cc3)cc2)cc1 | -4.36%
CCN1C(=O)[C@H]2[C@@H](c3ccc(SC4CCCCC4)c(OC)c3)N[C@@](Cc3ccccc3)(C(=O)OC)[C@H]2C1=O | 6.65%
COc1ccc(Sc2nc(-c3ccccc3)ncc2OC)cc1 | -4.54%
O=C(CSc1ncccn1)NC(=O)NCc1ccccc1 | 2.98%
CCOc1ccc(S(=O)(=O)Nc2cccc(C(=O)NCC3(N4CCCCC4)CCCCC3)c2)cc1 | -3.29%
CCN(C(=O)CSc1nnc(-c2ccncc2)o1)c1ccccc1 | -5.45%
O=C1CCc2cc(S(=O)(=O)Nc3ccc(C(F)(F)F)cc3)cc3c2N1CC3 | -0.158%
Cc1ccc(NC(=O)CC(=O)Nc2ccc(C)cc2)cc1 | 11.5%
NC(=O)c1ccsc1NC(=O)COC(=O)Cc1n[nH]c(=O)c2ccccc12 | -1.64%
CCCN(CCc1ccccc1)C1CCc2c(O)cccc2C1 (centres undefined) | 7.71%
COc1ccc(CN2[C@@H](CC(=O)O)c3cc(F)ccc3S2(=O)=O)cc1 | -5.27%
CCC(=O)c1ccc(OCC(=O)OCC(=O)NC2CCCCCC2)cc1 | -9.22%
O=C(CCCO)N/N=C/c1cc(Br)ccc1O | -13.7%
C=CCOC(=O)C1=C[C@H](c2ccc(Br)cc2)C[C@H](OCCCCO)O1 | -3.77%
Cc1cccc(C(=O)NNC(=O)c2cccc([N+](=O)[O-])c2)c1 | -3.12%
O=C(O)c1cc(Cl)c(Cl)cc1C(=O)Nc1cccc2ncccc12 | 15.1%
COc1cc2c(cc1O)[C@H](Cc1ccc(Oc3cc(C[C@@H]4NCCc5cc(OC)c(O)cc54)ccc3O)cc1)NCC2 | -2.77%
COc1ccccc1C(c1nnnn1CC1CCCO1)N1CCN(c2ccccc2)CC1 (centres undefined) | -0.551%
Cc1nc2ccccc2n1CC(O)c1ccccc1 (centres undefined) | -6.27%
O=C(CCC1CCCCC1)Nc1cc(C(F)(F)F)ccc1N1CCOCC1 | 3.1%
CCOc1ccc(S(=O)(=O)NCCC(=O)N2CCCCCCC2)cc1 | 1.97%

Compound | activity change, negative = inhibition
CSc1ccc(S(=O)(=O)NCC(=O)OCC(=O)NC2(C#N)CCCCC2)cc1[N+](=O)[O-] | 4.69%
CC(Oc1ccc(F)cc1)C(=O)Nc1ccccc1C(=O)NC1CC1 (centres undefined) | 5.48%
Cc1ccc(C)c(OCCC(=O)Nc2cccc(S(=O)(=O)N3CCCC3)c2)c1 | 3.66%
CCCCn1c(N)c(N(CCOC)C(=O)c2sc3ccccc3c2Cl)c(=O)[nH]c1=O | -1.16%
O=C(Nc1cccc2ncccc12)c1ccc(-c2ccc(Cl)cc2Cl)o1 | 8.41%
Cc1csc(SCC(=O)Nc2sccc2C#N)n1 | 9.14%
O=C(Nc1cccc(F)c1)c1cc(-c2ccco2)nc2ccccc12 | -58.6% (active)
COc1ccccc1C(=O)NCCC(=O)NCC(c1ccco1)N1CCCCC1 (centres undefined) | -1.06%
COc1ccc(N(CC(=O)NC2CCCCCCC2)S(=O)(=O)c2c(C)nn(C)c2C)cc1 | -60.7% (active)
CCOC(=O)N1CCN(C(=O)c2ccccc2SCC(=O)NCC2CCCCC2)CC1 | 6.98%
CC(=O)N[C@H]1[C@H]([C@H](O)[C@H](O)CO)OC(C(=O)O)=C[C@@H]1O | -3.57%
Cc1cccc(C2=N/C(=C/c3cccs3)C(=O)O2)c1 | -10.1%
CCCCn1c(N)c(N(CC(C)C)C(=O)c2ccc(-n3c(C)ccc3C)cc2)c(=O)[nH]c1=O | -2.25%
CC(C)(CCl)C(=O)Nc1ccc(Sc2ccc(F)cc2)cc1 | 6.39%
COc1ccc(S(=O)(=O)N2CCCCC2)cc1NC(=O)c1cc([N+](=O)[O-])ccc1N1CCOCC1 | -3.7%
COc1cccc(/C=C/C(=O)OCC(=O)N2CCCc3ccccc32)c1 | 0.601%
COc1ccc(NC(=O)c2cc(-c3ccc(C)cc3)on2)cc1 | -1.83%
O=C(Nc1cccc2ncccc12)C(Cl)(Cl)Cl | -59.5% (active)
CCN(Cc1ccccc1)C(=O)Cc1ccc(OC)c(S(=O)(=O)N2CCOCC2)c1 | -13.3%
C=CCn1c(C)cc(C2=NNC(=NCC)SC2)c1C | -77.6% (active)
O=C(N/N=C/c1ccc([N+](=O)[O-])o1)c1cccc(S(=O)(=O)N2CCOCC2)c1 | 6.48%
COc1ccc(S(=O)(=O)N2CCCC2CNC(=O)C(=O)NC2CC2)cc1 (centres undefined) | -3.82%
O=C1CN(C(=O)COC(=O)c2cnc(Cl)c(Cl)c2)c2ccccc2N1 | 6.76%

Compound | activity change, negative = inhibition
CN(c1ccc2nc3ccccc3c(=O)n2n1)C1CCCCC1 | -86.8% (active)
CCOC(=O)c1ccc(NC(=O)c2cccnc2)cc1 | -6.35%
COc1ccc(NC(=O)CSc2nc(C)cs2)cc1 | -86.2% (active)
COc1cccc(N2CC(NS(=O)(=O)c3ccc(Cl)cc3)CC2=O)c1 (centres undefined) | 8.69%
CCc1ccccc1NC(=O)CSc1nnc(-c2ccncc2)o1 | -75.8% (active)
Cc1nc(C)c(-c2nnc(-c3cccc(S(=O)(=O)N(C)C)c3)o2)cc1C(=O)NN | -63.1% (active)
CCOC(=O)CSc1nnc(-c2ccncc2)o1 | -9.32%
CCOC(=O)c1ccc(NC(=S)N2CCCC2)cc1 | 19%
COc1ccc(-n2nnnc2-c2nc3ccccc3s2)cc1 | -65.3% (active)
COc1cccc(NC(=O)CC2C(=O)NCCN2C(=S)Nc2ccc(F)cc2)c1 (centres undefined) | 3.49%
CN(CC(=O)NCc1cccnc1)S(=O)(=O)c1cc(Cl)ccc1Cl | 1.42%
Cc1ccc(C(=O)CN2C(=O)NC3(CCc4ccccc43)C2=O)c(C)c1 (centres undefined) | 6.44%
O=C1CN(C(=O)COc2c(Cl)cccc2Cl)c2ccccc2N1 | -74.4% (active)
Cc1ccc(S(=O)(=O)N2CCN(C(=O)c3ccc(-n4cncn4)c([N+](=O)[O-])c3)CC2)cc1 | -4.92%
Cc1cc(C)c(SCCc2ccncc2)c(C)c1 | -16.4%
COC(=O)c1ccc(COC(=O)C2CCN(S(=O)(=O)c3c(Cl)cccc3Cl)CC2)o1 | 5.96%
COc1ccccc1OCCCC(=O)Nc1ccc2c(c1)OCCO2 | 1.02%
Cc1ccc(S(=O)(=O)N2CCOCC2)cc1C(=O)Nc1ccccc1N1CCCC1 | 3.38%
O=C(Nc1ccccc1)/C(=C/c1ccc([N+](=O)[O-])cc1)NC(=O)c1ccccc1 | -11.2%
O=C(Nc1ccccc1Cl)Nn1cnnc1 | -3.45%
